PubChem BioAssay AID1159580 (chemical genetic matrix, 2015)
Hit rate of the full screen: of about 5,500 compounds, about 2,000 (36%) were called active. About 18% were inconclusive and are not listed. No stated cut-off is given here; in the data, active means normalized growth mostly below about 0.91 (no sharp cut-off); inconclusive means no clear call, values can overlap the other calls; inactive means mostly above about 0.92. This is one part of the list.

Assay: chemical genetic growth profiling, strain panel (AID 1159580);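 further: tested at 20 µM; growth read once vehicle control cultures reached saturation at 30 °C; 1 = growth at the plate median or of vehicle wells; lower values mean less growth of the strain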
Details: S. cerevisiae deletion strains, growth OD

Measured: normalized growth

C=C1C2=CC(=O)O[C@@H](c3ccoc3)[C@]2(C)CCC1[C@@]1(C)C=CC(=O)C(C)(C)[C@@H]1CC(=O)OC (stereo partly drawn)
inactive: locus YAL021C, strain ccr4, hits give low values 1.04 | locus YAL026C, strain drs2, hits give low values 0.996 | locus YAL030W, strain snc1, hits give low values 0.998 | locus YBL061C, strain skt5, hits give low values 0.999 | locus YBR009C, strain hhf1, hits give low values 1.02 | locus YBR021W, strain FUR4, hits give low values 0.989 | locus YBR023C, strain chs3, hits give low values 1.01 | locus YBR171W, strain sec66, hits give low values 0.983 | locus YBR229C, strain ROT2, hits give low values 1 | locus YBR231C, strain swc5, hits give low values 0.982 | locus YBR279W, strain paf1, hits give low values 1 | locus YCL011C, strain gbp2, hits give low values 1.01 | locus YCL016C, strain dcc1, hits give low values 1.04 | locus YCL029C, strain bik1, hits give low values 0.983 | locus YCL061C, strain MRC1, hits give low values 1.01 | locus YCL069W, strain vba3, hits give low values 0.984 | locus YCR088W, strain abp1, hits give low values 0.982 | locus YDL005C, strain med2, hits give low values 0.996 | locus YDL035C, strain GPR1, hits give low values 0.991 | locus YDL040C, strain nat1, hits give low values 0.999 | locus YDL074C, strain BRE1, hits give low values 1.02 | locus YDL101C, strain DUN1, hits give low values 1.01 | locus YDL185W, strain tfp1, hits give low values 0.988 | locus YDL192W, strain arf1, hits give low values 0.999 | locus YDR001C, strain nth1, hits give low values 0.994 | locus YDR069C, strain doa4, hits give low values 0.991 | locus YDR101C, strain arx1, hits give low values 0.958 | locus YDR137W, strain rgp1, hits give low values 0.999 | locus YDR150W, strain NUM1, hits give low values 1.01 | locus YDR159W, strain sac3, hits give low values 0.953 | locus YDR162C, strain NBP2, hits give low values 1 | locus YDR195W, strain ref2 0.95 | locus YDR297W, strain sur2, hits give low values 0.988 | locus YDR318W, strain mcm21, hits give low values 1.01 | locus YDR334W, strain swr1, hits give low values 0.982 | locus YDR335W, strain msn5, hits give low values 0.997 | locus YDR388W, hits give low values 1 | locus YDR392W, strain spt3, hits give low values 1.03 | locus YDR502C, strain sam2, hits give low values 0.988 | locus YEL003W, strain gim4, hits give low values 0.994 | locus YEL037C, strain rad23, hits give low values 1 | locus YEL061C, strain CIN8 (second series), hits give low values 0.978 | locus YER015W, strain faa2, hits give low values 1.01 | locus YER016W, strain bim1, hits give low values 0.985 | locus YER110C, hits give low values 0.997 | locus YER111C, strain swi4, hits give low values 0.986 | locus YER155C, strain BEM2 (second series), hits give low values 1.02 | locus YER155C, strain BEM2, hits give low values 0.982 | locus YER167W, strain BCK2, hits give low values 1 | locus YFR010W, strain ubp6, hits give low values 0.972 | locus YGL078C, strain dbp3, hits give low values 0.999 | locus YGL086W, strain mad1, hits give low values 0.999 | locus YGL167C, strain pmr1, hits give low values 1.01 | locus YGL173C, strain kem1, hits give low values 0.99 | locus YGL227W, strain vid30, hits give low values 0.992 | locus YGL240W, strain doc1, hits give low values 0.994 | locus YGL248W, strain PDE1, hits give low values 1.01 | locus YGL253W, strain hxk2, hits give low values 0.937 | locus YGR078C, strain PAC10, hits give low values 1.01 | locus YGR135W, strain pre9, hits give low values 1.01 | locus YGR252W, strain gcn5, hits give low values 0.976 | locus YHR013C, strain ard1, hits give low values 1.01 | locus YHR027C, strain rpn1, hits give low values 0.976 | locus YHR079C, strain IRE1 (second series), hits give low values 0.985 | locus YHR094C, strain hxt1, hits give low values 0.996 | locus YHR129C, strain ARP1, hits give low values 1.01 | locus YHR142W, strain chs7, hits give low values 1.01 | locus YHR200W, strain rpn10, hits give low values 1 | locus YIL066C, strain RNR3, hits give low values 1.01 | locus YIL073C, strain SPO22, hits give low values 1.02 | locus YIL125W, strain kgd1, hits give low values 0.995 | locus YIR030C, strain dcg1, hits give low values 1 | locus YJL092W, strain hpr5, hits give low values 0.984 | locus YJL095W, strain BCK1 (second series), hits give low values 0.986 | locus YJL095W, strain BCK1, hits give low values 1.02 | locus YJL115W, strain asf1, hits give low values 0.999 | locus YJL129C, strain trk1, hits give low values 0.99 | locus YJL134W, strain LCB3, hits give low values 0.997 | locus YJL154C, strain vps35, hits give low values 0.995 | locus YJL164C, strain tpk1, hits give low values 1.02 | locus YJL166W, strain qcr8, hits give low values 0.996 | locus YJL168C, strain set2, hits give low values 1 | locus YJL187C, strain SWE1 (second series), hits give low values 1.01 | locus YJL187C, strain SWE1, hits give low values 0.99 | locus YJR075W, strain HOC1, hits give low values 0.993 | locus YKL009W, strain mrt4, hits give low values 0.976 | locus YKL068W, hits give low values 0.997 | locus YKL085W, strain MDH1 (second series), hits give low values 0.992 | locus YKL085W, strain MDH1, hits give low values 0.992 | locus YKL160W, strain elf1, hits give low values 1.06 | locus YKR001C, strain vps1, hits give low values 0.998 | locus YKR026C, strain gcn3, hits give low values 0.976 | locus YKR091W, strain srl3, hits give low values 0.994 | locus YLL001W, strain dnm1, hits give low values 0.99 | locus YLL026W, hits give low values 0.989 | locus YLL041C, strain sdh2, hits give low values 0.987 | locus YLR027C, strain aat2, hits give low values 0.978 | locus YLR039C, strain RIC1, hits give low values 1.05 | locus YLR058C, strain SHM2, hits give low values 1.01 | locus YLR102C, strain apc9, hits give low values 1 | locus YLR221C, strain rsa3, hits give low values 0.987 | locus YLR258W, strain gsy2, hits give low values 1.02 | locus YLR262C, strain YPT6 (second series), hits give low values 0.997 | locus YLR262C, strain YPT6, hits give low values 1.08 | locus YLR268W, strain sec22, hits give low values 0.996 | locus YLR320W, strain mms22, hits give low values 1.01 | locus YLR342W, strain FKS1 (second series), hits give low values 1.01 | locus YLR342W, strain FKS1, hits give low values 0.995 | locus YLR357W, strain rsc2, hits give low values 1.03 | locus YLR370C, strain arc18, hits give low values 0.97 | locus YLR371W, strain rom2, hits give low values 0.998 | locus YLR384C, strain iki3, hits give low values 1 | locus YLR418C, strain cdc73, hits give low values 1.01 | locus YML016C, strain PPZ1, hits give low values 0.998 | locus YML032C, strain rad52, hits give low values 0.984 | locus YML120C, strain ndi1, hits give low values 1.02 | locus YML124C, strain tub3, hits give low values 0.997 | locus YMR058W, strain fet3, hits give low values 1 | locus YMR078C, strain ctf18, hits give low values 1 | locus YMR125W, strain sto1, hits give low values 1 | locus YMR129W, hits give low values 0.991 | locus YMR205C, strain PFK2, hits give low values 1.07 | locus YMR223W, strain ubp8, hits give low values 0.989 | locus YMR231W, strain pep5, hits give low values 0.973 | locus YMR307W, strain GAS1, hits give low values 1.03 | locus YNL067W, strain RPL9B, hits give low values 1 | locus YNL071W, strain lat1, hits give low values 0.996 | locus YNL209W, strain ssb2, hits give low values 1.03 | locus YNL233W, strain BNI4, hits give low values 1.01 | locus YNL248C, strain rpa49, hits give low values 0.966 | locus YNL250W, strain rad50, hits give low values 0.997 | locus YNL271C, strain bni1, hits give low values 0.995 | locus YNL298W, strain CLA4, hits give low values 0.988 | locus YNL307C, strain MCK1, hits give low values 1 | locus YNL322C, strain KRE1 (second series), hits give low values 0.995 | locus YNL322C, strain KRE1, hits give low values 0.995 | locus YNR049C, strain mso1, hits give low values 0.99 | locus YNR052C, strain pop2, hits give low values 1.01 | locus YOL012C, strain htz1 1.06 | locus YOL147C, strain pex11, hits give low values 0.996 | locus YOR001W, strain rrp6, hits give low values 0.947 | locus YOR061W, strain CKA2, hits give low values 0.994 | locus YOR069W, strain VPS5, hits give low values 1 | locus YOR070C, strain gyp1, hits give low values 1 | locus YOR080W, strain dia2, hits give low values 0.983 | locus YOR083W, strain WHI5, hits give low values 1.06 | locus YOR106W, strain vam3, hits give low values 1.03 | locus YOR136W, strain idh2, hits give low values 0.993 | locus YOR144C, strain elg1, hits give low values 0.995 | locus YOR184W, strain ser1, hits give low values 0.992 | locus YOR265W, strain rbl2, hits give low values 0.984 | locus YOR270C, strain vph1, hits give low values 0.991 | locus YOR290C, strain snf2, hits give low values 1.06 | locus YOR316C, strain cot1, hits give low values 0.95 | locus YPL051W, strain arl3, hits give low values 0.985 | locus YPL078C, strain atp4, hits give low values 1.05 | locus YPL106C, strain sse1, hits give low values 1.08 | locus YPL240C, strain hsp82, hits give low values 0.992 | locus YPR119W, strain clb2, hits give low values 1 | locus YPR141C, strain kar3, hits give low values 0.999 | locus YPR163C, strain tif3, hits give low values 0.991 | locus YPR167C, strain met16, hits give low values 0.992 | strain wtn01, hits give low values 0.978
